The source of these data is PubChem BioAssay AID1942 (Johns Hopkins Ion Channel Center, 2009).

Screen size: about 2,400 compounds; about 580 (24%) were called active. A selection follows. Unmarked numbers belong to inactive results.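 How the source made its calls: active means activity change at or above the mean plus 3 SD of buffer wells without dofetilide, per plate; inactive means the rest.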

Sequence of Potassium voltage-gated channel subfamily KQT member 2 (Rattus norvegicus) (O88943 whole entry, looked up): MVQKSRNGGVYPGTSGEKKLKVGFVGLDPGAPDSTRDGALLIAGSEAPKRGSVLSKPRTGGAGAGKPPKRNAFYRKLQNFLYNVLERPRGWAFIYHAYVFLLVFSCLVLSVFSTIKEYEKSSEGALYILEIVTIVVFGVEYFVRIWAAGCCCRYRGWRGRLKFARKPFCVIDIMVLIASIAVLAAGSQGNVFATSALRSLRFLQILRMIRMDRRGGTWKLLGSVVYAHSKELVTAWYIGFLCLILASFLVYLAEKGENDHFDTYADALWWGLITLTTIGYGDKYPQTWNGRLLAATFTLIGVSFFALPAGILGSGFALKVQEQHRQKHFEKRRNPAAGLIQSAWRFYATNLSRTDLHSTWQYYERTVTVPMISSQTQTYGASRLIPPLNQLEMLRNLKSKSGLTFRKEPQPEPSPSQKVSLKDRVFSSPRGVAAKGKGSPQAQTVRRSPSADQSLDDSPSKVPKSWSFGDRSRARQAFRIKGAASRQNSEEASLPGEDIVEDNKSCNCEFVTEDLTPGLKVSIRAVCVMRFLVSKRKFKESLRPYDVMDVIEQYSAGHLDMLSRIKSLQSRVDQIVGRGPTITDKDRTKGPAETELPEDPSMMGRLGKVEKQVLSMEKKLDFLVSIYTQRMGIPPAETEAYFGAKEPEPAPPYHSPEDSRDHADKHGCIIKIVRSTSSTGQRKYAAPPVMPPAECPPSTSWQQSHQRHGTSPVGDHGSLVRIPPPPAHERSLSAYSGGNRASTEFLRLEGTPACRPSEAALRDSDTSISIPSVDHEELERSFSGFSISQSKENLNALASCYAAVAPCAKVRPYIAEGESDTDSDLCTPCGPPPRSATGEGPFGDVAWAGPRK

This experiment has as its target Potassium voltage-gated channel subfamily KQT member 2 (Rattus norvegicus) (UniProt O88943). As to the kind of experiment: rat KCNQ2 channel activation by compounds alone, confirmation, counter-screen for hERG block protector project, cell-based, CHO, FluxOR thallium flux (AID 1942).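 Further: normalized value minus buffer-control mean plus three SD of buffer wells.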 The conditions noted are these: CHO-KCNQ2 cells, FluxOR thallium flux fluorescence; at 10 µM; active compounds read high.
Consider `COc1ccc(OCC(=O)NNC(=O)C(=O)Nc2ccc(C)cc2)cc1`, for which the activity change, less the hit threshold is -23.7%.
Consider `O=C(N=C1SC2CS(=O)(=O)CC2N1c1cccc(Cl)c1Cl)C1CCCO1` (stereo not drawn), for which the activity change, less the hit threshold is -21.2%.
The figure for `O=c1ccn(CCCBr)c(=O)[nH]1` is -13.2%; for `Cn1c(=O)c2c(nc(Cl)n2CC(=O)N2CCCCC2)n(C)c1=O` it is -22.7%.
For `Cc1ccc(N=Nc2ccc(O)c3ncccc23)cc1`, the activity change, less the hit threshold was -4.3%.
Turning to `Nc1cc(=O)[nH]c(SCC(=O)N2CCCCC2)n1`, the activity change, less the hit threshold was -21.9%.
For the compound `Cc1ccc(/C=C/C(=O)c2ccccc(=O)c2O)cc1C`, the activity change, less the hit threshold is 28.9% (active).
In the case of `O=C(NC(=S)NCCc1ccccc1)c1cccc(Cl)c1`, the activity change, less the hit threshold is -22.4%.
Regarding `Cc1cc(NC(=O)Cn2c(=O)n(Cc3ccccc3)c(=O)c3ccccc32)no1`, the activity change, less the hit threshold was -19.9%.
For `O=C(CN1CCN(c2ccccc2O)CC1)NC(=O)NCc1ccco1`, the activity change, less the hit threshold was -18.7%.
The figure for `Clc1ccc(N=NN2CCOCC2)cc1` is -5.2%.
The figure for `C/C(=N\NC(=O)c1cc2ccccc2cc1O)c1ccc(C)o1` is 30.2% (active).
Then `COC(=O)c1ccc(C(=O)NC(=S)Nc2nc3c(s2)CCCC3)cc1`, with 16% (active); and `C/C(=N\O)C1CC(CC(=O)O)C1(C)C` (stereo not drawn), with -14.4%.
On to `CC1CCc2sc(-c3n[nH]c(=S)o3)cc2C1` (stereo not drawn), for which the activity change, less the hit threshold was 20.7% (active).
Regarding `COc1cc(NC(=O)c2ccccc2OCc2ccccc2)cc(OC)c1OC`, the activity change, less the hit threshold was -26.8%.
As to `CCCCC1(O)CC(C(F)(F)F)=NN1C(=O)COc1ccccc1` (stereo not drawn), the activity change, less the hit threshold is -22.2%.
The figure for `CCOC(=O)/C(C)=N/NC(=O)c1ccc([N+](=O)[O-])cc1` is 16.8% (active); for `COC(=O)c1ccc(NC(=S)NC(=O)c2c(-c3ccccc3)noc2C)cc1` it is -19.6%; for `Cc1nc(Oc2ccc(Cl)cc2)c2oc3ccccc3c2n1` it is -15.6%.
Take `CCN(CC(=O)NCc1ccc(Cl)cc1)C(=O)CCOc1ccc(C)cc1`: the activity change, less the hit threshold is -24.3%.
Take `S=c1nc(C2CCCCC2)[nH]c2ccccc12`: the activity change, less the hit threshold is 4.1% (active).
On to `Cc1ccc2nc(-c3ccccn3)cc(C(=O)NC3CCN(C)CC3)c2c1`, for which the activity change, less the hit threshold was -23.8%.
Then `CC(C)c1ccc(/C=N/n2c(COc3ccccc3)n[nH]c2=S)cc1`, with -16.5%; and `CC(Sc1n[nH]c(=O)[nH]c1=O)C(=O)OCc1ccccc1` (stereo not drawn), with -11.2%.
With `O=C(Nc1ccccc1C(=O)O)c1cccc(NC(=O)c2ccco2)c1`, the activity change, less the hit threshold is -3.3%.
Regarding `CCOCCOCN(C#N)c1nc(OC)nc(N(C)C)n1`, the activity change, less the hit threshold is -20.4%.
Then `CC(C)(C)NC(=O)C(=O)NNC(=O)c1cccc(Br)c1`, with 16.4% (active); and `COc1ccc(-n2c(SCC#N)nnc2-c2cccnc2)cc1`, with -24.2%; and `CSc1ccc(S(=O)(=O)N2CCC(C(=O)Nc3ccccc3C(F)(F)F)CC2)cc1`, with -14.7%.
Consider `O=C(COc1cccc(-n2cnnn2)c1)Nc1ccc([N+](=O)[O-])cc1`, for which the activity change, less the hit threshold was -13.3%.
Turning to `CCOC(=O)c1sc2nc(C)nc(SCC(=O)N(C)C3CCS(=O)(=O)C3)c2c1C` (stereo not drawn), the activity change, less the hit threshold is -0.6%.
The figure for `CC(=O)Oc1c(-c2ccc(Br)o2)oc2ccccc2c1=O` is 99.4% (active).
Then `Cc1ccc(C(C(=O)NC(C)(C)C)N(Cc2cccnc2)C(=O)C(=O)NC2CCCCC2)o1` (stereo not drawn), with -14.6%; and `CC(C)Oc1cc(S(=O)(=O)N2CCCCC2)ccc1N`, with -15.7%.
With `CNC(=O)NC(=O)C(C)N1CCN(C/C=C/c2ccccc2)CC1` (stereo not drawn), the activity change, less the hit threshold is -19.2%.
As to `CCC1(CC)Cc2ccccc2-c2[nH]c(=S)[nH]c(=O)c21`, the activity change, less the hit threshold is -28.1%.
Consider `CCOC(=O)c1sc(NC(=S)NC(=O)c2ccccc2)nc1C`, for which the activity change, less the hit threshold is -3.4%.
Then `O=C(NC(=S)Nc1ccccc1)c1csnn1`, with 81.6% (active); and `Cc1ccc2c(CN3CCOCC3)cc(=O)oc2c1`, with -5.1%.
With `Cc1c(OC(C(=O)O)c2ccccc2)ccc2c(-c3ccccc3)cc(=O)oc12` (stereo not drawn), the activity change, less the hit threshold was -7%.
Then `COc1ccc(/C=C2\SC(=N)N(c3nccs3)C2=O)cc1OC`, with -16.2%.
The figure for `CC1Oc2ccccc2N(CC(=O)N2CCCCCC2)C1=O` (stereo not drawn) is -17.7%; for `CCOC(=O)c1c(-c2ccc(C)o2)csc1NC(=S)NC(=O)N(C)C` it is 24.3% (active).
Then `CCc1nnc(NC(=O)C2CCCCN2S(=O)(=O)c2ccccc2)s1` (stereo not drawn), with -11.7%.
Take `CCOC(=O)c1sc(NC(=S)NC(=O)c2ccco2)nc1C`: the activity change, less the hit threshold was 4.8% (active).
On to `CCC1CCCCN1C(=S)NC(=O)c1ccc([N+](=O)[O-])cc1` (stereo not drawn), for which the activity change, less the hit threshold was 32.5% (active).
For `O=C(NCc1cccnc1)Nc1ccc2c(c1)OCO2`, the activity change, less the hit threshold was -26%.
With `O=C(NCc1ccco1)c1ccc(OCC2CCCO2)cc1` (stereo not drawn), the activity change, less the hit threshold is -26.4%.
The figure for `O=c1c2cc(Cl)ccc2nc(-c2ccc([N+](=O)[O-])cc2)n1O` is 31.4% (active); for `O=c1c2ccccc2[nH]c(=S)n1C1CCCCC1` it is -15.1%; for `CC1=CN2C(=N)/C(=C/c3ccc(Sc4ccc(Cl)cc4)o3)C(=O)N=C2S1` it is -17.8%.
Then `O=C1NC(=S)SC1=C1CCCCCC1`, with 58.8% (active); and `COc1cccc(-n2nc(C(=O)O)c3ccccc3c2=O)c1`, with 3.7% (active); and `Cc1occc1C(=O)Nc1cccc([N+](=O)[O-])c1`, with -10.3%.
On to `O=C(NC(=S)NCc1ccccc1)c1ccc(Br)o1`, for which the activity change, less the hit threshold is 70.4% (active).
Turning to `CC/C(=N\NC(=S)Nc1cccc(C)c1)c1ccccc1`, the activity change, less the hit threshold was -13%.
Then `Cc1ccccc1C(=O)NNC(=O)C(=O)Nc1cccc(Cl)c1C`, with 17.7% (active); and `Cc1ccc(C(=O)c2ccccc2C(=O)O)c(O)c1`, with -21.5%.
With `CSc1nc2c(c(=O)[nH]1)C(c1ccccc1Cl)CC(=O)N2` (stereo not drawn), the activity change, less the hit threshold is -20.4%.
As to `CN(C)c1oc(-c2ccccc2)nc1C#N`, the activity change, less the hit threshold is -16.2%.
Then `CCCCNC(=S)NNC(=O)c1ccc2c(c1)OCO2`, with -24.3%; and `Nc1nonc1C(=O)N1CCCC1`, with -21%; and `Cc1ccc(/C=C(\NC(=O)c2ccccc2)C(=O)N2CCCCC2)cc1`, with -24.3%.
On to `N=C1S/C(=C\c2ccco2)C(=O)N1c1nccs1`, for which the activity change, less the hit threshold is -12%.
On to `CSC(=S)N/N=C/c1ccccc1`, for which the activity change, less the hit threshold is 48% (active).
The figure for `O=C(CSc1ncnc2c1cnn2-c1ccc(Cl)cc1)NCc1ccc2c(c1)OCO2` is -11.1%; for `CC1=NN(C(=O)c2ccc(Cl)cc2)C(O)(c2ccccc2)C1` (stereo not drawn) it is -5.5%.
The figure for `Cc1ccc2cc(CN(CCCN(C)C)C(=S)NCc3ccccc3)c(=O)[nH]c2c1C` is -23.9%; for `O=C(OCCNc1ccc(C(F)(F)F)cc1[N+](=O)[O-])c1cc2ccccc2oc1=O` it is -14.3%.
Consider `Cc1ccc(C(=O)Nc2nc3ccccc3c(=O)s2)cc1`, for which the activity change, less the hit threshold is -1.3%.
Then `O=C(NC(=S)Nc1ccccc1)c1cc(-c2ccccc2)nc2ccccc12`, with -5.5%; and `Cc1cc(-c2csc3nc[nH]c(=S)c23)cc(C)c1C`, with 33.7% (active).
Then `CCCN1CCC(NC(=O)CC2C(=O)NCCN2Cc2cccc(OC)c2)CC1` (stereo not drawn), with -17.9%; and `C=CCSc1nc2sc3c(c2c(=O)n1CC)CCc1ccccc1-3`, with 11.4% (active).
The figure for `Nn1c(SCC(=O)Nc2ccc(OC(F)F)cc2)nnc1-c1ccco1` is -14.7%; for `O=C1C2C3C=CC(C4CC34)C2C(=O)N1/N=C/c1ccc(-c2ccc(F)cc2[N+](=O)[O-])o1` (stereo not drawn) it is -20.9%; for `CC(=O)Nc1ccccc1C(=O)C(=O)Nc1ccc(Cl)cc1` it is -18.3%.
In the case of `CCOC(=S)NC(=O)c1sc2ccccc2c1Cl`, the activity change, less the hit threshold was 51.3% (active).
The figure for `COc1cccc(C(=O)CC(=O)C(=O)Nc2ccc(C)cc2Cl)c1` is 10.8% (active); for `Cc1cc2c(cc(C(=O)OC(C(=O)NCc3ccco3)C(C)C)n2C)o1` (stereo not drawn) it is -16.3%.
Then `Cc1cc(C)nc(SCc2nnc(SCC(=O)Nc3nc(-c4ccccc4)cs3)n2-c2ccccc2)n1`, with -11%; and `CC(C)C(=O)Nc1ccc(NC(=O)CCc2ccccc2)cn1`, with -23.2%; and `O=C(Nc1ccccc1)O/N=C/c1ccncc1`, with -19.6%.
Then `Cn1c(=O)c(Sc2ccccc2)c(O)c2ccccc21`, with -8.1%.
In the case of `COC(=O)c1sccc1NC(=S)N1CC(C)CC(C)C1` (stereo not drawn), the activity change, less the hit threshold is -25%.
As to `O=C(O)c1ccccc1P(=O)(c1ccccc1)c1ccccc1`, the activity change, less the hit threshold was -16.8%.
In the case of `CCC(=O)Nc1ccc(C(=O)NNC(=O)c2cc([N+](=O)[O-])cc([N+](=O)[O-])c2)cc1`, the activity change, less the hit threshold was -17.8%.
Take `C=CCn1c(=S)[nH]c2sc3c(c2c1=O)CCCC3`: the activity change, less the hit threshold was 46.1% (active).
Consider `Oc1ccc(N=Nc2ccc3c(c2)OCCO3)c2ncccc12`, for which the activity change, less the hit threshold was -11.2%.
For the compound `CN(Cc1ccccc1)C(=S)NC(=O)c1cccs1`, the activity change, less the hit threshold is 7.6% (active).
The figure for `CC(CCc1ccccc1)NC(=S)NC(=O)c1ccco1` (stereo not drawn) is 15.2% (active); for `Cn1nnnc1SCC(=O)Nc1ccccn1` it is -5.9%; for `CCCOC(=O)CN1C(=O)c2ccc(C(=O)OCCC)cc2C1=O` it is -12.2%.
The figure for `O=c1cc(-c2ccccc2)cc(-c2ccccc2)n1O` is 57.6% (active); for `CC1=[N+]([O-])C(C)(C)C(c2ccc(Br)cc2)=[N+]1[O-]` it is 7.3% (active); for `COc1ccc2nc(N=Nc3c(O)ccc4ccccc34)sc2c1` it is -4.3%.
The figure for `CC(C)OC(=O)c1c(NS(=O)(=O)c2ccccc2)sc2c1CCCC2` is 9.1% (active); for `CC1CN(C(=S)NC(=O)c2ccc(Cl)cc2)CC(C)O1` (stereo not drawn) it is -3.2%.
Consider `Cc1ccc(/C=N/NC(=O)c2cc(-c3ccncc3)nc3ccccc23)o1`, for which the activity change, less the hit threshold is -26.9%.
Regarding `O=c1oc2ccccc2c(Cl)c1CN1CCCCC1`, the activity change, less the hit threshold was 8.6% (active).
The figure for `CCSc1nc2c(sc3ccccc32)c(=O)n1C(C)C` is 30.9% (active); for `O=C1CC(N2CCN(c3ccccc3Cl)CC2)C(=O)N1c1ccc(F)cc1` (stereo not drawn) it is -9.2%.
